What all share (assay): DAPPL (digital affinity profiling via proximity ligation, sequencing); 10 mM Tris-HCl pH 7.5, 50 mM NaCl, 1 mM DTT, 4% glycerol, room temperature, 30 min; GST-TFs on glutathione beads, 16-mer random dsDNA library, 0.1% formaldehyde crosslink after washing; high values mean tight binding
One test concerns the target T1, FEV (Homo sapiens, UniProt Q99581 1-238).
T1 sequence: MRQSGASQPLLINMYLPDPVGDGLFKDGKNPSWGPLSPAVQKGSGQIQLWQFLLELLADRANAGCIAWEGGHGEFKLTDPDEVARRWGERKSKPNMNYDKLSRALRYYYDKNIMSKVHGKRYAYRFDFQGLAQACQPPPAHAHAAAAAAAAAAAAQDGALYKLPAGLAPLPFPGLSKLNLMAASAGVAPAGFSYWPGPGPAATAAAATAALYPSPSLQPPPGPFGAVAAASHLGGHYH
The conditions noted are these: protein: recombinant; tags: N-terminal GST; dsDNA, one strand shown. A digest of the protocol: (§1)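 In yeast, human transcription factors were expressed with a GST fusion, then pulled down on glutathione beads and given DNA barcodes. Pooled with a tag-only sample, they were exposed to 200 nmole of a 16-mer random double-stranded DNA library (Tris/NaCl/DTT/glycerol buffer, room temperature, 30 min), washed, crosslinked with 0.1% formaldehyde, proximity-ligated using BsaI/T4 ligase for 1 h at 37 °C, PCR-amplified and read on an Illumina NextSeq500. Each hexamer's frequency of reads for a factor, divided by the matching frequency for the tag-only sample, gives the binding signal.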

Another test deals with ETV5 (Homo sapiens, UniProt P41161 1-510). The conditions noted are these: protein: recombinant; tags: N-terminal GST; dsDNA, one strand shown. A digest of the protocol:
as §1

The target in another test is HSF1 (Homo sapiens, UniProt Q00613 1-529). The following applies: protein: recombinant; tags: N-terminal GST; chain copies: 3; dsDNA, one strand shown. A digest of the protocol:
as §1

In a further test the target is T2, SPIC (Homo sapiens, UniProt Q8N5J4 1-248).
T2 sequence: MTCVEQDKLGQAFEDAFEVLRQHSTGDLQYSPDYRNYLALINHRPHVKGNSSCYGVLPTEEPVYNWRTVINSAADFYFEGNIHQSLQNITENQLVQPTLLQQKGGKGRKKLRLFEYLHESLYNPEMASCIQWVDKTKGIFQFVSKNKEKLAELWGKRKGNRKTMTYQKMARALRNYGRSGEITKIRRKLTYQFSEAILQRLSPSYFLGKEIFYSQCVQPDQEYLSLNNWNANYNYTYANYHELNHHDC
The following applies: protein: recombinant; tags: N-terminal GST; dsDNA, one strand shown. A digest of the protocol:
as §1

The target in a further test is ELF4 (Homo sapiens, UniProt Q99607 1-663). The following applies: protein: recombinant; tags: N-terminal GST; dsDNA, one strand shown. A digest of the protocol: as §1
The target in a further test is T3, ELK4 (Homo sapiens, UniProt P28324-2 1-405).
T3 sequence: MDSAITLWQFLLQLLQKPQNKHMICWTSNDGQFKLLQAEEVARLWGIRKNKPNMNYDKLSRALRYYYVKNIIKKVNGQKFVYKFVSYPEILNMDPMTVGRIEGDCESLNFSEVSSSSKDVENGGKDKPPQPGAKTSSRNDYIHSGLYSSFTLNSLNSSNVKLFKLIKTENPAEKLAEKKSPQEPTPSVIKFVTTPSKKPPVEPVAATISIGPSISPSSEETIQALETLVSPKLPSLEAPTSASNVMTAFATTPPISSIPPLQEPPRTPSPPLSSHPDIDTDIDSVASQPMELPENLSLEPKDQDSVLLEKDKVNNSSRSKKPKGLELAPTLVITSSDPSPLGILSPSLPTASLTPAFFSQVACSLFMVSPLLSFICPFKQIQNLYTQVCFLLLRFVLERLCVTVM
The conditions noted are these: protein: recombinant; tags: N-terminal GST; dsDNA, one strand shown. In a few lines:
as §1

For another test, the target named is T4, ETV2 (Homo sapiens, UniProt O00321 1-342).
T4 sequence: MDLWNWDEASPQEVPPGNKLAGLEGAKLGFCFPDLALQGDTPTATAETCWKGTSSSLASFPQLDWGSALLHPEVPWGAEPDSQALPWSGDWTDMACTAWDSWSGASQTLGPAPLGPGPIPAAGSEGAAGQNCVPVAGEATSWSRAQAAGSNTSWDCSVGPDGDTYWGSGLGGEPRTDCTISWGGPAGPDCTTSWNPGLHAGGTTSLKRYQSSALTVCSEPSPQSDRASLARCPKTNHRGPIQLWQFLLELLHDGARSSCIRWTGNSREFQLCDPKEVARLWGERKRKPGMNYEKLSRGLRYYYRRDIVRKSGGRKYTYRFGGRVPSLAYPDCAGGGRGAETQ
The following applies: protein: recombinant; tags: N-terminal GST; dsDNA, one strand shown. A digest of the protocol: as §1

For the next test, the target named is T5, ELF3 (Homo sapiens, UniProt P78545 1-371).
T5 sequence: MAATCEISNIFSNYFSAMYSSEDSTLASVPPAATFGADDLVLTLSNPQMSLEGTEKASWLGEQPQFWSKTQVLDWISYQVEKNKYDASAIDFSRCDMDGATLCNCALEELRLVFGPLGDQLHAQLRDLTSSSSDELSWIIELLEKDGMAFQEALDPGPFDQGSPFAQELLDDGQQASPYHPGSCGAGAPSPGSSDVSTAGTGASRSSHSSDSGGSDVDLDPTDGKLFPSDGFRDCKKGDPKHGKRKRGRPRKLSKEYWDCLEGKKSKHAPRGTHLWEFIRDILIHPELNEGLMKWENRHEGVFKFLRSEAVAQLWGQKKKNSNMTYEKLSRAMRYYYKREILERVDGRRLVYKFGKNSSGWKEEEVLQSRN
The following applies: protein: recombinant; tags: N-terminal GST; dsDNA, one strand shown. A digest of the protocol:
as §1

Another test has as its target CRX (Homo sapiens, UniProt O43186 1-299). The following applies: protein: recombinant; tags: N-terminal GST; dsDNA, one strand shown. In a few lines:
as §1

The next test concerns the target ETV1 (Homo sapiens, UniProt P50549 1-477). The following applies: protein: recombinant; tags: N-terminal GST; dsDNA, one strand shown. In a few lines: as §1
A further test concerns the target T6, ERF (Homo sapiens, UniProt P50548 1-548).
T6 sequence: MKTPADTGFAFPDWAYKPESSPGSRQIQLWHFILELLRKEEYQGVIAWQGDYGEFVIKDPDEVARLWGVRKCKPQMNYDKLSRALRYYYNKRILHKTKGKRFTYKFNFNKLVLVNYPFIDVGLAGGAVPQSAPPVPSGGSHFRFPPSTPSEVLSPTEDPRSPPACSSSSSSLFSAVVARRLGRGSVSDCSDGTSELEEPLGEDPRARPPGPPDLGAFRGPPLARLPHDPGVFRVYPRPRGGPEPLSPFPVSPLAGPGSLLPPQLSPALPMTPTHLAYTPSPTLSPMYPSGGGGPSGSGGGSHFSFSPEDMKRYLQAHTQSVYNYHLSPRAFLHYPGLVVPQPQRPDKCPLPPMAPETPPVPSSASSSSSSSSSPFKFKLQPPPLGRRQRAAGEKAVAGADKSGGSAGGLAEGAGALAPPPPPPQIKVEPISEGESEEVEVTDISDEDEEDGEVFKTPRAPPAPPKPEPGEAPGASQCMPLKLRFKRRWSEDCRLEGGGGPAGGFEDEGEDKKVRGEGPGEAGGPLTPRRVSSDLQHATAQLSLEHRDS
The following applies: protein: recombinant; tags: N-terminal GST; dsDNA, one strand shown. A digest of the protocol: as §1

A further test deals with T7, ETV3L (Homo sapiens, UniProt Q6ZN32 1-361).
T7 sequence: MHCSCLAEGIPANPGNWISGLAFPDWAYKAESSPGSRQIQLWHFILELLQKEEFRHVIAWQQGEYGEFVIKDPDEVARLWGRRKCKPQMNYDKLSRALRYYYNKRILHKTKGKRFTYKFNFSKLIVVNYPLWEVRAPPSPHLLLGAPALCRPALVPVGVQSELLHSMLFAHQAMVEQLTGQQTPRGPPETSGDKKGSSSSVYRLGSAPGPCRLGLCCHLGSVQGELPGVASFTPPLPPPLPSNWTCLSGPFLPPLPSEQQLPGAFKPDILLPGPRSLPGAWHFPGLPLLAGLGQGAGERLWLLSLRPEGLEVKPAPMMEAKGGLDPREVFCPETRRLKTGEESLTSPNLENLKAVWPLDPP
The following applies: protein: recombinant; tags: N-terminal GST; dsDNA, one strand shown. In a few lines: as §1

Another test addresses T8, ETS2 (Homo sapiens, UniProt P15036 1-469).
T8 sequence: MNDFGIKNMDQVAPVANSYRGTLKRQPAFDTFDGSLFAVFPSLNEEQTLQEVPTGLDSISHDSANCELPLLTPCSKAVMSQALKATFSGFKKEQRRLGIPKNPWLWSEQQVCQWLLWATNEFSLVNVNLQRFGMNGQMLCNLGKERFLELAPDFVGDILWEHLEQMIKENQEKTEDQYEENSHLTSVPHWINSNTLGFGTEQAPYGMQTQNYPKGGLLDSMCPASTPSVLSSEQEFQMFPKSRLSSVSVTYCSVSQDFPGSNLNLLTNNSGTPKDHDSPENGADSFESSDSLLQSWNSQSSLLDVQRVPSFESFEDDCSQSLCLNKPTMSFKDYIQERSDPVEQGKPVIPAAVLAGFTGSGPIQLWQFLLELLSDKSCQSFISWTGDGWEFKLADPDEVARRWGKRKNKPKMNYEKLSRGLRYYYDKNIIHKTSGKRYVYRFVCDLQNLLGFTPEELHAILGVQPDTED
The following applies: protein: recombinant; tags: N-terminal GST; dsDNA, one strand shown. In a few lines:
as §1

The next test has as its target T9, SPDEF (Homo sapiens, UniProt O95238 1-335).
T9 sequence: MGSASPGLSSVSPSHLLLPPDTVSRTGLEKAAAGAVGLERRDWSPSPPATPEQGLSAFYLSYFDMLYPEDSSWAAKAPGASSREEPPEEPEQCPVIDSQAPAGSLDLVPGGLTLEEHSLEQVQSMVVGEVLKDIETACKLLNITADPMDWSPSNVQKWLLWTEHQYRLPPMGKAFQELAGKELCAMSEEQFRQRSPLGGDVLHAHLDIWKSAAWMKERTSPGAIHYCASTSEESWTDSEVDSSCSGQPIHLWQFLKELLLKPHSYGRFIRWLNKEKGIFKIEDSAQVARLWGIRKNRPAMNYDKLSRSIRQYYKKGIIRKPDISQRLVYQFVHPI
The conditions noted are these: protein: recombinant; tags: N-terminal GST; dsDNA, one strand shown. In a few lines: as §1

The next test addresses T10, ETV7 (Homo sapiens, UniProt Q9Y603 1-341).
T10 sequence: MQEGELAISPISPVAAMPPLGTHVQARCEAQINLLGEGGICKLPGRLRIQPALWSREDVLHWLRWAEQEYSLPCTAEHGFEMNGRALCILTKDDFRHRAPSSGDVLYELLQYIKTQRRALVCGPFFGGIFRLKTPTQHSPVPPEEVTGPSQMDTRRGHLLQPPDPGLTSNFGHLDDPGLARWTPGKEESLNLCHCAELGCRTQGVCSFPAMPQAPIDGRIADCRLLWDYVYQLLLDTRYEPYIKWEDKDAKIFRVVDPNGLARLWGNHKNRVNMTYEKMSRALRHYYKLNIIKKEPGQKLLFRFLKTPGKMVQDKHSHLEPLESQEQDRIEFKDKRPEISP
The following applies: protein: recombinant; tags: N-terminal GST; dsDNA, one strand shown. In a few lines:
as §1

A further test concerns the target T11, ELF5 (Homo sapiens, UniProt Q9UKW6-2 1-255).
T11 sequence: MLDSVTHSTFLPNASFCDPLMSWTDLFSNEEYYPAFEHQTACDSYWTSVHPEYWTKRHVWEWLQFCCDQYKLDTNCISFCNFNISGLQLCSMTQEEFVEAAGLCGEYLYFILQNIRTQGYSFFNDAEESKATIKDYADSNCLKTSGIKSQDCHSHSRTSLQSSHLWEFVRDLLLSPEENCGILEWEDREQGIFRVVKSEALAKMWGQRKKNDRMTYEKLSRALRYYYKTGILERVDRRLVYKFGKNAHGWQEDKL
The conditions noted are these: protein: recombinant; tags: N-terminal GST; dsDNA, one strand shown. A digest of the protocol: as §1

In another test the target is T12, ETV3 (Homo sapiens, UniProt P41162-2 1-143).
T12 sequence: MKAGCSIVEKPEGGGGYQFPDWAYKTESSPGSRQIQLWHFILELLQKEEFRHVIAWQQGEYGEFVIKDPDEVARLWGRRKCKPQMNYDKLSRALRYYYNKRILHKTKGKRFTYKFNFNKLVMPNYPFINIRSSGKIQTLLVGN
The conditions noted are these: protein: recombinant; tags: N-terminal GST; dsDNA, one strand shown. In a few lines:
as §1

The next test has as its target ETV6 (Homo sapiens, UniProt P41212 1-452). The conditions noted are these: protein: recombinant; tags: N-terminal GST; dsDNA, one strand shown. In a few lines:
as §1

This passage reports binding signal results from article PMC7862700, “An all-to-all approach to the identification of sequence-specific readers for epigenetic DNA modifications on cytosine”.

Sequence of ETV1 (P50549 whole entry): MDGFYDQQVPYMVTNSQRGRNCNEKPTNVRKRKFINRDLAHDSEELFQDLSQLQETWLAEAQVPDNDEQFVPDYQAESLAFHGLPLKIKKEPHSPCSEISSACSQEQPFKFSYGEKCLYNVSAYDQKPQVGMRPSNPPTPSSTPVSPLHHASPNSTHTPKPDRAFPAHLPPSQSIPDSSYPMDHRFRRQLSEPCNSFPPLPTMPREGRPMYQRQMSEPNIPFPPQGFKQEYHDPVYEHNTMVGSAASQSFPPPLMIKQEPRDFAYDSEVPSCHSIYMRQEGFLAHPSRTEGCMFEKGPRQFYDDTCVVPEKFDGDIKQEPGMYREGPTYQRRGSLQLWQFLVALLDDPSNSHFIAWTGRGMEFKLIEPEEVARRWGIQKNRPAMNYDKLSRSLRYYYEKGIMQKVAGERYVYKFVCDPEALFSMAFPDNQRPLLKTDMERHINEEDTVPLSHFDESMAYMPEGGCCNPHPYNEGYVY
Sequence of CRX (O43186 whole entry): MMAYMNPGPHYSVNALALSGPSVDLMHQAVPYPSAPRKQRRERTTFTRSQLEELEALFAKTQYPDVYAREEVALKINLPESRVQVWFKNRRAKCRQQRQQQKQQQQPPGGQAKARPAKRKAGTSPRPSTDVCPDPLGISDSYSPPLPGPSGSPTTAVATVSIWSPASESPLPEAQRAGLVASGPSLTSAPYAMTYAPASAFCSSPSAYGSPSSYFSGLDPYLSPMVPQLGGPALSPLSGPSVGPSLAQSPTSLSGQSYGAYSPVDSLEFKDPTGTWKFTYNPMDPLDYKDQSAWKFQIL
Sequence of ETV6 (P41212 whole entry): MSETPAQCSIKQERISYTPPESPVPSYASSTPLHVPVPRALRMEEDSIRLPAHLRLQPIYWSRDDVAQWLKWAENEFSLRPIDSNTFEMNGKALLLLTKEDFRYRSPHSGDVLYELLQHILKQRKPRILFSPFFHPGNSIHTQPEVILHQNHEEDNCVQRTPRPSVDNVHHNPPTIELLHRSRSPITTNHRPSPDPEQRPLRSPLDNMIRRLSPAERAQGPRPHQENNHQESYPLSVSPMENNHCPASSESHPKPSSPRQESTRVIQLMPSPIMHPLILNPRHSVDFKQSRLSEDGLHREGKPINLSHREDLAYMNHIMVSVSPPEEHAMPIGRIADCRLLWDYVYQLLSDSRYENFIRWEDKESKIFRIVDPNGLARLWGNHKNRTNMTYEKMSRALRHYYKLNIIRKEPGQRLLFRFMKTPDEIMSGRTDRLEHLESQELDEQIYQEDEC
Sequence of ELF4 (Q99607 whole entry): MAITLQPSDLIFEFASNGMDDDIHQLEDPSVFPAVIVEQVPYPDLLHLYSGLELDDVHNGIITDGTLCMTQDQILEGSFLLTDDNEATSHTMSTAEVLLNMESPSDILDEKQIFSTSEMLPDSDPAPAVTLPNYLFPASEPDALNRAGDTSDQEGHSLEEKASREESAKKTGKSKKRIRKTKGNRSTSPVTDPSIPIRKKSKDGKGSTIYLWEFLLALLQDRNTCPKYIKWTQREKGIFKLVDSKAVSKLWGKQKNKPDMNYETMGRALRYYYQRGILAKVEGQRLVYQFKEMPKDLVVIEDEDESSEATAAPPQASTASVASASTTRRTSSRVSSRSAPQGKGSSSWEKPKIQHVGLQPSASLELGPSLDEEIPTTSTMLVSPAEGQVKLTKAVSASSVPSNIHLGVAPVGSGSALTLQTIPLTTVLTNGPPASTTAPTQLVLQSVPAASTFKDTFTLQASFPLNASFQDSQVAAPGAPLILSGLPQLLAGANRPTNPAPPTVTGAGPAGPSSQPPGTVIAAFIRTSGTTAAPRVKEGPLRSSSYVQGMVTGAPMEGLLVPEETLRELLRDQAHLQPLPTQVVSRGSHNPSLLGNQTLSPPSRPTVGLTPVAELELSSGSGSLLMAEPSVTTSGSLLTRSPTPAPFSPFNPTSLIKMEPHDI
Sequence of HSF1 (Q00613 whole entry): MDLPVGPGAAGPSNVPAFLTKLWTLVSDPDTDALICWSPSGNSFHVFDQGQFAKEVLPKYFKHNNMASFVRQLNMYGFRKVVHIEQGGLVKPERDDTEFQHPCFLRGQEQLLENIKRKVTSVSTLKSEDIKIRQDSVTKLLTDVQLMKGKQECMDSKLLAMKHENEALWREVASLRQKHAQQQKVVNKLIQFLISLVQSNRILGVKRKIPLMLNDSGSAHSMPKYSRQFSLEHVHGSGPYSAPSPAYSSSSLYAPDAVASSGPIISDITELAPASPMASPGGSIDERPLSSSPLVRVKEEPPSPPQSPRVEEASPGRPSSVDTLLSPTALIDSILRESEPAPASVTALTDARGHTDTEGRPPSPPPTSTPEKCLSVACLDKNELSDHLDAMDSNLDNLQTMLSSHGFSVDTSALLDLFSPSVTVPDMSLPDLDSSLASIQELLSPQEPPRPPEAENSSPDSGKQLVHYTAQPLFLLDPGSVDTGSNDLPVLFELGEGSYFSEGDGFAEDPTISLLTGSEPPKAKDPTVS
Sequence of ETV5 (P41161 whole entry): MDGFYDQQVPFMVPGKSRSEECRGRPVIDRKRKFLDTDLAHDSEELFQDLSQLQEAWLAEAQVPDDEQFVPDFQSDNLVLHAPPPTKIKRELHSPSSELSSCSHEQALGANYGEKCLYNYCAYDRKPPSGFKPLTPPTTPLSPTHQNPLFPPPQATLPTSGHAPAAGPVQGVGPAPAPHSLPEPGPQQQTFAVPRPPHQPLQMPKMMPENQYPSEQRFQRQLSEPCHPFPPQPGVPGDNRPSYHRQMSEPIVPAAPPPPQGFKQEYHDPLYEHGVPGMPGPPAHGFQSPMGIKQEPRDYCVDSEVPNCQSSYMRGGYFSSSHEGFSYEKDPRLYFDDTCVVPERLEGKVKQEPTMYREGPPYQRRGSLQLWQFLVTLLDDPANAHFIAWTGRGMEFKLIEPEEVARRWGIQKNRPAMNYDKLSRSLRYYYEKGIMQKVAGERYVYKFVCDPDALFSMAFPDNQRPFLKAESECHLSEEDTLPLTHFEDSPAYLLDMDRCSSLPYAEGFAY

As to CTTCAG, the binding signal in the test with FEV was 1.26 fold enrichment (6-mer frequency, TF over GST control); with ETV5, 1.21 fold enrichment (6-mer frequency, TF over GST control); with HSF1, 1.23 fold enrichment (6-mer frequency, TF over GST control); with SPIC it was 1.26 fold enrichment (6-mer frequency, TF over GST control); with ELF4 it was 1.34 fold enrichment (6-mer frequency, TF over GST control); with ELK4 it was 1.41 fold enrichment (6-mer frequency, TF over GST control). Also, the binding signal was 1.23 fold enrichment (6-mer frequency, TF over GST control) with ETV2; 1.39 fold enrichment (6-mer frequency, TF over GST control) in the test with ELF3; 1.16 fold enrichment (6-mer frequency, TF over GST control) in the test with CRX; 1.33 fold enrichment (6-mer frequency, TF over GST control) in the test with ETV1; 1.27 fold enrichment (6-mer frequency, TF over GST control) with ERF; 1.26 fold enrichment (6-mer frequency, TF over GST control) with ETV3L. For the same sequence, the binding signal was 1.33 fold enrichment (6-mer frequency, TF over GST control) with ETS2; 1.34 fold enrichment (6-mer frequency, TF over GST control) in the test with SPDEF; 1.29 fold enrichment (6-mer frequency, TF over GST control) with ETV7; 1.35 fold enrichment (6-mer frequency, TF over GST control) with ELF5; 1.17 fold enrichment (6-mer frequency, TF over GST control) with ETV3; 1.37 fold enrichment (6-mer frequency, TF over GST control) with ETV6.
